# Results as given in PubChem BioAssay (NCI).
# This is part of a sample that, as a whole, favours compounds with a hit. Of some 79,000 tested, about 15% had one in any assay. Unmarked numbers belong to inactive results. Calls of active or inactive are those of the source. Rule as the data show it: active = growth inhibition above about 70%; inactive = the rest.
# What was measured:
# [1] = NCI Yeast Anticancer Drug Screen. Data for the rad52 strain (AID 147);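 also: 0% = growth of vehicle-treated control cultures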; conditions: S. cerevisiae rad52 mutant growth inhibition, hits give high values
# Method in brief: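 Inhibition of yeast growth, referenced to vehicle controls, was the measured output for a strain with defective DNA damage repair.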
# [2] = NCI Yeast Anticancer Drug Screen. Data for the wt1 strain (AID 149);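 also: 0% = growth of vehicle-treated wt1 cultures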; conditions: S. cerevisiae wt1 strain (SPY 50644) growth inhibition, hits give high values
# Method in brief: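 Growth inhibition read against vehicle controls after compound exposure of the wt1 yeast strain.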
# [3] = NCI Yeast Anticancer Drug Screen. Data for the rad50EPP+ strain (AID 151);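 also: 0% = growth of vehicle-treated control cultures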; conditions: S. cerevisiae rad50 mutant strain, hits give high values
# Method in brief: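 Genetically defined yeast (rad50EPP+, DNA damage repair alteration) is grown with compound, and inhibition of growth is expressed relative to vehicle-treated controls.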
# [4] = NCI Yeast Anticancer Drug Screen. Data for the mgt1 strain (AID 153); conditions: S. cerevisiae mgt1 mutant growth inhibition, hits give high values
# Method in brief: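 In the mgt1 strain, test compounds were added and growth inhibition was determined relative to vehicle-treated controls.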
# [5] = NCI Yeast Anticancer Drug Screen. Data for the rad50 strain (AID 155);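 also: 0% = growth of vehicle-only cultures of the same strain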; conditions: S. cerevisiae rad50 strain growth inhibition, hits give high values
# Method in brief: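 Readout: growth inhibition relative to vehicle-treated cultures. Compound exposure was carried out in a genetically defined yeast strain deficient in DNA damage repair.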
# [6] = NCI Yeast Anticancer Drug Screen. Data for the mec2-1 strain (AID 157); conditions: S. cerevisiae mec2-1 strain, hits give high values
# Method in brief: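 Each compound was tested on mec2-1 yeast, a strain altered in DNA damage repair or cell cycle control. Growth inhibition is reported relative to vehicle.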
# [7] = NCI Yeast Anticancer Drug Screen. Data for the rad14 strain (AID 159);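 also: 0% = growth of vehicle-treated control cultures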; conditions: S. cerevisiae rad14 strain growth inhibition, hits give high values
# Method in brief: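 Growth inhibition vs vehicle controls; genetically altered yeast strain (DNA damage repair defect) treated with test compounds.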
# [8] = NCI Yeast Anticancer Drug Screen. Data for the sgs1 mgt1 strain (AID 161);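 also: 0% = growth of cultures given vehicle only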; conditions: S. cerevisiae sgs1 mgt1 strain, hits give high values
# Method in brief: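 Genetically altered yeast, compound exposure, growth inhibition relative to vehicle.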
# [9] = NCI Yeast Anticancer Drug Screen. Data for the CLN2oe strain (AID 163);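 also: 0% = growth of vehicle-only control cultures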; conditions: S. cerevisiae CLN2oe strain, hits give high values
# Method in brief: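 First, the altered yeast strain was treated with each compound; second, its growth was measured; finally, inhibition was derived by comparison with vehicle controls.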
# [10] = NCI Yeast Anticancer Drug Screen. Data for the cln2 rad14 strain (AID 165);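 also: 0% = growth equal to vehicle treated cultures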; conditions: S. cerevisiae cln2 rad14 strain, hits give high values
# Method in brief: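 Test compounds were added to cln2 rad14 yeast cultures; inhibition of growth was then determined by comparison with vehicle treatment.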
# [11] = NCI Yeast Anticancer Drug Screen. Data for the bub3 strain (AID 167); conditions: S. cerevisiae bub3 mutant strain, hits give high values
# Method in brief: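 Readout: yeast growth inhibition, expressed relative to vehicle-only wells. The test organism is a mutant strain from a panel with lesions in DNA repair or checkpoint genes.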
# [12] = NCI Yeast Anticancer Drug Screen. Data for the wt2 strain (AID 169);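 also: 0% = growth of vehicle-treated yeast cultures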; conditions: S. cerevisiae wt2 strain growth inhibition, hits give high values
# Method in brief: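 The panel's yeast strains carry defined changes in DNA repair or cell cycle genes. Each strain is grown with compound, and growth loss is scored relative to vehicle.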
# [13] = NCI Yeast Anticancer Drug Screen. Data for the mlh1 rad18 strain (AID 175); conditions: S. cerevisiae mlh1 rad18 strain growth inhibition, hits give high values
# Method in brief: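 Inhibition values reflect reduced growth of mutant yeast versus vehicle-treated controls following compound exposure; the mutations affect DNA damage repair.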
# [14] = NCI Yeast Anticancer Drug Screen. Data for the rad18 strain (AID 177); conditions: S. cerevisiae rad18 mutant growth inhibition, hits give high values
# Method in brief: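 Steps: expose repair-mutant yeast to compound; measure growth; express as inhibition relative to vehicle control.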
# [15] = NCI Yeast Anticancer Drug Screen. Data for the mlh1 strain (AID 171);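 also: 0% = growth of vehicle-treated control cultures of the same strain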; conditions: S. cerevisiae mlh1 strain growth inhibition, hits give high values
# Method in brief: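 Inhibition values reflect reduced yeast growth in the presence of compound, referenced to vehicle controls, using a strain chosen for its alteration in DNA repair or cell cycle control.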
# [16] = NCI Yeast Anticancer Drug Screen. Data for the sgs1 strain (AID 173);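 also: 0% = growth of vehicle-only control cultures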; conditions: S. cerevisiae sgs1 mutant, hits give high values
# Method in brief: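 Vehicle-treated cultures served as reference for growth inhibition of a yeast strain altered in DNA damage repair or cell cycle control after compound exposure.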
# [17] = at 5.0 µM (retest, dose inferred, filed as 0.5)
# [18] = at 50.0 µM (retest, dose inferred, filed as 5.0)
structure (smiles),measurement,setting,value
CC1CCC2(C(=O)O)CCC3(C)C(=CCC4C5(C)CC(O)C(O)C(C)(CO)C5C(O)CC43C)C2C1C (stereo unspecified),growth inhibition,[1]; at 1.2 µM,-23%
same,growth inhibition,[1]; at 3.7 µM,-25%
same,growth inhibition,[1]; at 11.0 µM,-28%
same,growth inhibition,[1]; at 33.0 µM,-15%
same,growth inhibition,[1]; at 100.0 µM,81% (active)
same,growth inhibition,[2]; at 1.2 µM,-17%
same,growth inhibition,[2]; at 3.7 µM,-20%
same,growth inhibition,[2]; at 11.0 µM,-17%
same,growth inhibition,[2]; at 33.0 µM,-3%
same,growth inhibition,[2]; at 100.0 µM,80% (active)
same,growth inhibition,[3]; at 1.2 µM,0%
same,growth inhibition,[3]; at 3.7 µM,-7%
same,growth inhibition,[3]; at 11.0 µM,-2%
same,growth inhibition,[3]; at 33.0 µM,3%
same,growth inhibition,[3]; at 100.0 µM,33%
same,growth inhibition,[4]; at 1.2 µM,-34%
same,growth inhibition,[4]; at 3.7 µM,-34%
same,growth inhibition,[4]; at 11.0 µM,-32%
same,growth inhibition,[4]; at 33.0 µM,-36%
same,growth inhibition,[4]; at 100.0 µM,47%
same,growth inhibition,[5]; at 1.2 µM,13%
same,growth inhibition,[5]; at 3.7 µM,-20%
same,growth inhibition,[5]; [17],54%
same,growth inhibition,[5]; at 11.0 µM,-20%
same,growth inhibition,[5]; at 33.0 µM,-28%
same,growth inhibition,[5]; [18],88% (active)
same,growth inhibition,[5]; at 50.0 µM,76.9% (active)
same,growth inhibition,[5]; at 100.0 µM,63%
same,growth inhibition,[6]; at 1.2 µM,-15%
same,growth inhibition,[6]; at 3.7 µM,-6%
same,growth inhibition,[6]; [17],-1%
same,growth inhibition,[6]; at 11.0 µM,-17%
same,growth inhibition,[6]; at 33.0 µM,-15%
same,growth inhibition,[6]; [18],90% (active)
same,growth inhibition,[6]; at 50.0 µM,82.3% (active)
same,growth inhibition,[6]; at 100.0 µM,75% (active)
same,growth inhibition,[7]; at 1.2 µM,-13%
same,growth inhibition,[7]; at 3.7 µM,-13%
same,growth inhibition,[7]; at 11.0 µM,-4%
same,growth inhibition,[7]; at 33.0 µM,6%
same,growth inhibition,[7]; at 100.0 µM,85% (active)
same,growth inhibition,[8]; [17],16%
same,growth inhibition,[8]; [18],70% (active)
same,growth inhibition,[8]; at 50.0 µM,78.7% (active)
same,growth inhibition,[9]; at 1.2 µM,-6%
same,growth inhibition,[9]; at 3.7 µM,-4%
same,growth inhibition,[9]; at 11.0 µM,3%
same,growth inhibition,[9]; at 33.0 µM,7%
same,growth inhibition,[9]; at 100.0 µM,78% (active)
same,growth inhibition,[10]; [17],20%
same,growth inhibition,[10]; [18],77% (active)
same,growth inhibition,[10]; at 50.0 µM,39.1%
same,growth inhibition,[11]; at 1.2 µM,-5%
same,growth inhibition,[11]; at 3.7 µM,-2%
same,growth inhibition,[11]; [17],16%
same,growth inhibition,[11]; at 11.0 µM,-1%
same,growth inhibition,[11]; at 33.0 µM,13%
same,growth inhibition,[11]; [18],93% (active)
same,growth inhibition,[11]; at 50.0 µM,88.9% (active)
same,growth inhibition,[11]; at 100.0 µM,95% (active)
same,growth inhibition,[12]; at 1.2 µM,-2%
same,growth inhibition,[12]; at 3.7 µM,-2%
same,growth inhibition,[12]; at 11.0 µM,-1%
same,growth inhibition,[12]; at 33.0 µM,21%
same,growth inhibition,[12]; at 100.0 µM,96% (active)
same,growth inhibition,[13]; [17],41%
same,growth inhibition,[13]; [18],78% (active)
same,growth inhibition,[13]; at 50.0 µM,58.7%
same,growth inhibition,[14]; at 1.2 µM,-43%
same,growth inhibition,[14]; at 3.7 µM,-47%
same,growth inhibition,[14]; at 11.0 µM,-42%
same,growth inhibition,[14]; at 33.0 µM,-61%
same,growth inhibition,[14]; at 100.0 µM,87% (active)
CC[C@@]1(OC(=O)CN(C)C)C(=O)OCc2c1cc1n(c2=O)Cc2cc3c(N)cccc3nc2-1,growth inhibition,[1]; at 1.2 µM,53%
same,growth inhibition,[1]; at 3.7 µM,75% (active)
same,growth inhibition,[1]; at 11.0 µM,88% (active)
same,growth inhibition,[1]; at 33.0 µM,93% (active)
same,growth inhibition,[1]; at 100.0 µM,95% (active)
same,growth inhibition,[2]; at 1.2 µM,0%
same,growth inhibition,[2]; at 3.7 µM,-2%
same,growth inhibition,[2]; at 11.0 µM,-1%
same,growth inhibition,[2]; at 33.0 µM,6%
same,growth inhibition,[2]; at 100.0 µM,25%
same,growth inhibition,[3]; at 1.2 µM,7%
same,growth inhibition,[3]; at 3.7 µM,22%
same,growth inhibition,[3]; at 11.0 µM,55%
same,growth inhibition,[3]; at 33.0 µM,77% (active)
same,growth inhibition,[3]; at 100.0 µM,87% (active)
same,growth inhibition,[4]; at 1.2 µM,-2%
same,growth inhibition,[4]; at 3.7 µM,0%
same,growth inhibition,[4]; at 11.0 µM,2%
same,growth inhibition,[4]; at 33.0 µM,20%
same,growth inhibition,[4]; at 100.0 µM,39%
same,growth inhibition,[5]; at 1.2 µM,68%
same,growth inhibition,[5]; at 3.7 µM,82% (active)
same,growth inhibition,[5]; [17],90% (active)
same,growth inhibition,[5]; at 11.0 µM,91% (active)
same,growth inhibition,[5]; at 33.0 µM,94% (active)
same,growth inhibition,[5]; [18],90% (active)
same,growth inhibition,[5]; at 50.0 µM,-17.9%
same,growth inhibition,[5]; at 100.0 µM,95% (active)
same,growth inhibition,[6]; at 1.2 µM,0%
same,growth inhibition,[6]; at 3.7 µM,8%
same,growth inhibition,[6]; [17],22%
same,growth inhibition,[6]; at 11.0 µM,46%
same,growth inhibition,[6]; at 33.0 µM,88% (active)
same,growth inhibition,[6]; [18],22%
same,growth inhibition,[6]; at 50.0 µM,58.4%
same,growth inhibition,[6]; at 100.0 µM,96% (active)
same,growth inhibition,[7]; at 1.2 µM,2%
same,growth inhibition,[7]; at 3.7 µM,0%
same,growth inhibition,[7]; at 11.0 µM,4%
same,growth inhibition,[7]; at 33.0 µM,19%
same,growth inhibition,[7]; at 100.0 µM,51%
same,growth inhibition,[8]; [17],14%
same,growth inhibition,[8]; [18],14%
same,growth inhibition,[8]; at 50.0 µM,6.05%
same,growth inhibition,[9]; at 1.2 µM,-8%
same,growth inhibition,[9]; at 3.7 µM,1%
same,growth inhibition,[9]; at 11.0 µM,8%
same,growth inhibition,[9]; at 33.0 µM,43%
same,growth inhibition,[9]; at 100.0 µM,80% (active)
same,growth inhibition,[10]; [17],17%
same,growth inhibition,[10]; [18],17%
same,growth inhibition,[10]; at 50.0 µM,31.1%
same,growth inhibition,[11]; at 1.2 µM,-14%
same,growth inhibition,[11]; at 3.7 µM,-20%
same,growth inhibition,[11]; [17],6%
same,growth inhibition,[11]; at 11.0 µM,-3%
same,growth inhibition,[11]; at 33.0 µM,20%
same,growth inhibition,[11]; [18],6%
same,growth inhibition,[11]; at 50.0 µM,0.7%
same,growth inhibition,[11]; at 100.0 µM,59%
same,growth inhibition,[12]; at 1.2 µM,-2%
same,growth inhibition,[12]; at 3.7 µM,1%
same,growth inhibition,[12]; at 11.0 µM,3%
same,growth inhibition,[12]; at 33.0 µM,13%
same,growth inhibition,[12]; at 100.0 µM,32%
same,growth inhibition,[15]; at 1.2 µM,-1%
same,growth inhibition,[15]; at 3.7 µM,-2%
same,growth inhibition,[15]; at 11.0 µM,1%
same,growth inhibition,[15]; at 33.0 µM,28%
same,growth inhibition,[15]; at 100.0 µM,55%
same,growth inhibition,[16]; at 1.2 µM,0%
same,growth inhibition,[16]; at 3.7 µM,4%
same,growth inhibition,[16]; at 11.0 µM,17%
same,growth inhibition,[16]; at 33.0 µM,40%
same,growth inhibition,[16]; at 100.0 µM,64%
same,growth inhibition,[13]; [17],27%
same,growth inhibition,[13]; [18],27%
same,growth inhibition,[13]; at 50.0 µM,73.5% (active)
same,growth inhibition,[14]; at 1.2 µM,-18%
same,growth inhibition,[14]; at 3.7 µM,-5%
same,growth inhibition,[14]; at 11.0 µM,5%
same,growth inhibition,[14]; at 33.0 µM,19%
same,growth inhibition,[14]; at 100.0 µM,51%
